In PubChem BioAssay AID720504 (National Center for Advancing Translational Sciences (NCATS), 2013):
The campaign covered roughly 360,000 compounds. About 10,000 (2.8%) were called active. Not shown: some 4% with an inconclusive outcome. The sample holds actives, similar compounds and a random draw of the others, so the mix is not that of the screen. The call rests on the fitted dose curve; in most records, active means well fitted inhibition curve with a large enough effect; inconclusive means small, poorly fitted or top-dose-only effect; inactive means flat fitted curve, though single readings scatter.

Biological target: Serine/threonine-protein kinase PLK1 (Homo sapiens) (UniProt P53350)
Experiment: qHTS for Inhibitors of PLK1-PDB (polo-like kinase 1 - polo-box domain): Primary Screen; further: nearly all actives have a fitted effect of over 65% in size; on Max response, negative = inhibition: series mostly up to about 57 µM
Conditions: Plk1 PBD binding of FITC phosphopeptide, fluorescence polarization
On the % scale 0 is the no-effect control and ±100 the full control effect; potency means the concentration at half of the fitted maximal effect.

Chain of Serine/threonine-protein kinase PLK1 (Homo sapiens) (P53350 whole entry, looked up, the tested form may be a part): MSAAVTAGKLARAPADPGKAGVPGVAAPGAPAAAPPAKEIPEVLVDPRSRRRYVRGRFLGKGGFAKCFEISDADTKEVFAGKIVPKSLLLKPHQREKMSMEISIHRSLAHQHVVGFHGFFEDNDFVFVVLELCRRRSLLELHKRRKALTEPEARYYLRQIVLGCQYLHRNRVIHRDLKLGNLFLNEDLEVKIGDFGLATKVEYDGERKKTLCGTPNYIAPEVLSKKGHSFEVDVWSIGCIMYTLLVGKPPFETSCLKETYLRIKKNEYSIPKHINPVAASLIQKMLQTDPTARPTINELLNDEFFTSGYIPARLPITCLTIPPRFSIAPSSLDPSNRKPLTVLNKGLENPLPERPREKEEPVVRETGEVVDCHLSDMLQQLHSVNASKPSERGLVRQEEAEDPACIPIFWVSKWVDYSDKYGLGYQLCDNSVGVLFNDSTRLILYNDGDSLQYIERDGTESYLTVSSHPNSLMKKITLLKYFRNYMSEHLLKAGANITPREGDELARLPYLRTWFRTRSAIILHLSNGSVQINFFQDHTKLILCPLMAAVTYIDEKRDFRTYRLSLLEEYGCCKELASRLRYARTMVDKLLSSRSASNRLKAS

Potency, active:
Cc1ccc(C)c(S(=O)(=O)N2CC(=O)Nc3ccccc32)c1 23.8 µM
NS(=O)(=O)c1ccc(NC(=S)NNC(=O)c2cccs2)cc1 29.9 µM
CN(C)/C=C1/Nc2ccccc2C1=O 26.7 µM
Cc1cc(=O)[nH]c2nnnn12 23.8 µM
COc1ccc(-c2cc(C(=O)NC(Cc3c[nH]c4ccccc34)C(=O)O)c(C)o2)cc1OC (centres undefined) 13.4 µM
CC1=NN(C(=O)Cc2ccc(C)cc2)C(O)(c2cccnc2)C1 (centres undefined) 23.8 µM
Cc1nnc(SCC(=O)Nc2cccc(N)c2)n1-c1ccccc1 26.7 µM
Cn1nnnc1-c1cc(Cl)cc(Cl)c1 26.7 µM
Cc1ccccc1NC(=O)CSC(=O)c1ccccc1 10.6 µM
CCn1c(SCC(=O)Nc2nc(C)cs2)nnc1C(C)NC(=O)c1ccccc1 (centres undefined) 29.9 µM
CN(C)c1ccc(C(=S)N2CCN(C(=S)Nc3ccc(Cl)cc3)CC2)cc1 6.7 µM
COc1ccc(OC)c(Nc2nc(-c3ccc(O)c(O)c3)cs2)c1 29.9 µM
C/C(=N\Nc1cccc(C(=O)O)c1)c1ccc2c(c1)Nc1ccccc1S2 26.7 µM
Cc1cccc(NC(=S)N2CCC(C(=O)c3ccc(F)cc3)CC2)c1 2.99 µM
CCO/C=C1\C(=O)N(c2ccc(OCC)cc2)C(=O)c2ccccc21 13.4 µM
CC(=O)N1c2ccccc2N(Cc2ccc([N+](=O)[O-])cc2)C(=O)C1(C)C 29.9 µM
Cc1ccccc1OC(=O)Cn1c(C(F)(F)F)nc2ccccc21 15 µM
Cc1cc(NC(=O)Nc2ccccc2[N+](=O)[O-])no1 10.6 µM
Cc1ccc(-n2nc(-c3ccco3)cc2C(=O)NCc2cccnc2)cc1 9.47 µM
CCC(C)Sc1nc2c(c(=O)[nH]c(=O)n2C)n1CC(O)COc1cccc2ccccc12 (centres undefined) 18.9 µM
O=[N+]([O-])c1cccc2ncccc12 3.77 µM

Max response, negative = inhibition, inactive:
CN[C@H]1C[C@H]2c3cc(Oc4ccccc4C)ccc3CCN2C(=O)[C@H]1[C@H](C)O 0.731%
Fc1cccc(Cc2c(-c3ccc(Cl)cc3)nc3ccc(Cl)cn23)c1 9.81%
COc1cccc(CN2CCC(C(=O)NC(c3ccc4c(c3)OCO4)c3ccccn3)CC2)c1 (centres undefined) 1.25%
COc1ccc(C(=O)C2CCCN(C(=O)c3ccc(OC)o3)C2)c(C)c1 (centres undefined) -27.3%
CCCCC[C@@H]1C=C(C(=O)O)[C@H](c2ccc(C#N)cc2)N1S(=O)(=O)c1ccc(C)cc1 -5.69%
O=C(NCc1ccc2c(c1)OCO2)c1cc(F)c(F)cc1Cl -7.37%
O=C(OCC(=O)N1CCCCCC1)c1cccc(Cl)c1Cl -1.69%
Cc1ccc(C(O)c2ncc(-c3ccccc3F)[nH]2)cc1F (centres undefined) -7.55%
Cc1cc(C)c(NC(=O)CN2CCCCCC2)c(C)c1 -2.23%
CCOc1ccccc1NC(=O)c1cc(S(=O)(=O)N2CCC3(CC2)OCCO3)ccc1F -1.47%
Cc1cccc(CN2CCN(C3CN(Cc4ccccc4)S(=O)(=O)C3)CC2)c1 (centres undefined) 2.44%
CC(CNC(=O)Cn1cnc2c(OCc3ccccc3)ncnc21)c1ccccc1 (centres undefined) -8.63%
O=C(Nc1ccc(Cl)cc1)c1csc([C@H]2C[C@H](O)[C@@H](CO)O2)n1 -10.3%
CC(=O)c1cccc(NC(=S)N2CCCC2)c1 -6.15%
COc1ccc(-c2csc(Nc3cccc(C)n3)n2)cc1OC 8.19%
O=S1(=O)CC(N2CCN(Cc3ccccc3F)CC2)CN1Cc1cn(Cc2ccccc2)nn1 (centres undefined) 0.233%
Cc1csc(NC(=O)C2=COCCO2)n1 -3.95%
CCN(CC)c1ncnc2c1ncn2[C@H]1CN(Cc2cccs2)C[C@@H](CO)O1 2.82%
Cc1[nH]c2ccccc2c1C(=O)C(=O)NCc1nnnn1-c1cccc(F)c1 -8.15%
COc1cccc(CNc2nc3cc(-c4csc5ccccc45)sc3c(=O)n2C)c1 -2.77%
COc1cccc(OCC(=O)NCCS(=O)(=O)N2CCN(c3ccccc3)CC2)c1 -0.74%
CC1(C(=O)Nc2ccc3c(c2)OCCO3)CCN1C(=O)Cc1cc(F)ccc1F (centres undefined) 2.25%
Cc1cc(O)ccc1-c1cc(C(=O)NCc2cc(C(F)(F)F)cc(C(F)(F)F)c2)[nH]n1 3.49%
CCOC(=O)c1c(N)sc2c1CCCC2=O -6.68%
COc1cccc(/C=C2\SC(=S)N(CCCC(=O)N3CCOCC3)C2=O)c1 -2.08%
COC(=O)c1sc(N2CCN(Cc3ccccc3)CC2)nc1N -4.47%
C[C@H]1CN([C@@H](C)CO)C(=O)c2cc(Br)cnc2O[C@H]1CN(C)S(=O)(=O)c1cccs1 -9.15%
CCOC(=O)CSc1ncc(-c2cccc(Cl)c2)cn1 -7.44%
C=CCC[C@H](CCCCC)OC(=O)/C=C/[C@H](O)[C@@H](O)C[C@@H](O)CC=C -13.7%
Nc1nc(SCC(=O)Nc2ccc(Cl)cc2C(F)(F)F)n[nH]1 -8.67%
c1ccc(-c2cc3c(NCC4COc5ccccc5O4)ncnc3s2)cc1 (centres undefined) -4.18%
CC1(C(=O)NCc2ccc3c(c2)OCO3)CCN1C(=O)Cc1cccc2ccccc12 (centres undefined) -5.76%
COc1ccc(Sc2ccc(NC(=O)c3cccc(Cl)c3)cc2C#N)cc1 2.16%
O=C(Nc1nc(-c2ccco2)c(-c2ccco2)s1)c1ccco1 -24.5%
O=S1(=O)CCN(C2CCCCCCCCCCC2)CC1 -0.289%
Cc1cc(C(=O)COC(=O)C2CC2)c(C)n1-c1ccc(F)cc1 3.31%
CC1COc2ccccc2N1C(=O)c1ccc(F)cc1 (centres undefined) -6.97%
COCOCCn1cc(CN2CCS(=O)(=O)N(Cc3ccc(-c4cccc(N(C)C)c4)cc3)C(CC(C)C)C2=O)nn1 (centres undefined) -14.2%
COc1cc(C=NC2CCCCC2)ccc1O 4.49%
Cc1cc(C)cc(NC(=O)C2CCCN2S(=O)(=O)c2cccc3cccnc23)c1 (centres undefined) -10.9%
O=C(c1ccc(C(F)(F)F)cc1)C1CCCN(C(=O)c2csnn2)C1 (centres undefined) 2.18%
CC(=O)NC(c1ccccc1)c1nc(-c2cccc(C(C)C)c2)cs1 (centres undefined) 4.75%
CC(=O)c1cccc(NC(=O)c2cc(C)nn2-c2ccccc2)c1 5.02%
COC(=O)c1ccc2nc(-c3ccc(Cl)cc3)c(Cc3cccc(F)c3)n2c1 1.38%
CN(C)c1ccc(/C=N/NC(=O)C(O)c2ccc(Br)cc2)cc1 (centres undefined) -14.9%
Cc1ccc(C(=O)N/C(=C\c2ccc(F)cc2)C(=O)NCCN2CCOCC2)cc1 -16.1%
COC(=O)c1cccc(NC(=O)c2cccc(N3C(=O)CCC3=O)c2)c1 -2.1%
Cc1cccnc1C(NC(=O)C1CCN(Cc2ccc(Cl)c(Cl)c2)CC1)c1ccc(Cl)cc1 (centres undefined) -6.41%
COCCCN1C(=O)C(=O)/C(=C(/O)c2ccc3c(c2)CC(C)O3)C1c1cccnc1 (centres undefined) -4.58%
COc1ccc(-c2cc3c(c4c2ccn4C)C2CCC3C2)cn1 (centres undefined) -0.384%
COc1cccc(-c2cc3nc(NCc4ccccc4OC)n(C)c(=O)c3s2)c1 3.07%
C[C@H]1NS(=O)(=O)c2cc(Cl)ccc2O[C@@H]1c1ccccc1 -5.69%
CC(C)N(C(=O)COC(=O)c1ccccc1C(=O)N1CCN(c2ccc(F)cc2)CC1)C(C)C -8.86%
COC(=O)Cc1c(-c2[nH]c3ccccc3c2CC(=O)OC)[nH]c2ccccc12 0.279%
CCn1c(SCC(=O)N2CCCC2=O)nc2ccccc21 -10%
CC(O)c1nc2ccccc2n1Cc1ccc([N+](=O)[O-])cc1 (centres undefined) -2.98%
N#CCSc1ccccc1NC(=O)CN1C(=O)NC(CCc2ccccc2)C1=O (centres undefined) 1.14%
O=C(C1=C(O)C(=O)N(c2ncccn2)C1c1cccs1)c1ccco1 (centres undefined) -18.5%
Cc1ccccc1-c1nc(NC(C)C)nc2cc(-c3ccccc3)sc12 -6.2%
COc1ccc(NC(=O)C2C3CCC(O3)C2C(=O)O)cc1OC (centres undefined) 4.35%
CSC1=NN(c2ccccc2)CN(c2ccccc2)N1C 3.5%
Cc1cccc(N(CC(=O)N2CCCC2)S(C)(=O)=O)c1C -8.37%
Cc1nc(C(F)(F)F)ccc1C(=O)N1CCC1(C)C(=O)NS(=O)(=O)c1ccccc1 (centres undefined) -4.71%
CCN(CC)C(=O)C1=C(C)N(Cc2ccc(F)cc2)C(=O)C(CC(=O)NC2CCCC2)C1 (centres undefined) 3.61%
COC(=O)C1=C(N)Oc2cc(C)oc(=O)c2C1c1cccnc1 (centres undefined) -10.6%
CCOc1ccc(C(=O)COC(=O)c2ccc(-n3cnnn3)cc2)cc1 2.47%
O=C(/C=C/[C@H]1O[C@@H](n2ccc(=O)[nH]c2=O)[C@H](O)[C@@H]1O)NCc1ccccn1 0.76%
COCC1CCCCN1C(=O)c1cc(COc2ccc(C)c(C)c2)on1 (centres undefined) 3.28%
